From PubChem BioAssay
Calls of active or inactive are those of the source.

Key:
[1] = test system: Plasmodium falciparum Sir2 (PF13_0152, Sir2A); assay: pfSir2 binders on small-molecule microarrays, primary screen, biochemical, small-molecule microarray, 635 nm fluorescence (AID 1098); conditions: small-molecule microarray binding, fluorescence 635 nm; higher = more signal;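 further: score merges spot fluorescence intensity with its signal-to-noise ratio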
[2] = small-molecule microarray binders of probe aDKK1, primary screen, biochemical, biotinylated probe, 635/667 nm fluorescence (AID 1099); conditions: higher = more signal;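 further: score merges 667nm spot fluorescence with signal to noise across triplicate slides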
[3] = small-molecule microarray binders of probe aCHRDL2, primary screen, biochemical, biotinylated probe, 635/667 nm fluorescence (AID 1100); conditions: higher = more signal
[4] = splicing luciferase reporter signal modulators, primary screen, spliceosome inhibition project, cell-based, HEK293, splice +/- reporter (AID 1101); conditions: luminescence, 24 h, higher = more signal, called active from +8 up or from −8 down;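 further: HEK293 cells carrying a splicing-competent luciferase reporter gene; test concentration not given here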
[5] = molecular target: Fibroblast growth factor 10 (Homo sapiens) (UniProt O15520); assay: FGF10 binders on small-molecule microarrays, primary screen, biochemical, small-molecule microarray, 635 nm fluorescence (AID 1102); conditions: FGF10 binding, fluorescence 635 nm, higher = more signal
[6] = test system: glycogen synthase kinase-3 (GSK3A per assay name; protocol says GSK3B); assay: GSK3 binders on small-molecule microarrays, primary screen, biochemical, small-molecule microarray, 635 nm fluorescence, GSK3A (AID 1103); conditions: small-molecule microarray binding, fluorescence 635 nm; higher = more signal; further: the record names both GSK3A and GSK3B
[7] = molecular target: Epidermal growth factor receptor (Homo sapiens) (UniProt P00533); assay: EGFR binders on small-molecule microarrays, primary screen, biochemical, small-molecule microarray, 635 nm fluorescence (AID 1104); conditions: EGFR binding, higher = more signal;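 further: score merges 667 nm emission intensity with spot signal to noise over triplicate slides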
[8] = molecular target: Follistatin-related protein 3 (Homo sapiens) (UniProt O95633); assay: FSTL3 binders on small-molecule microarrays, primary screen, biochemical, small-molecule microarray, 635 nm fluorescence (AID 1105); conditions: FSTL3 binding, higher = more signal;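 further: score merges emission near 667 nm and signal to noise per printed spot across three slides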
[9] = molecular target: Dickkopf-related protein 1 (Homo sapiens) (UniProt O94907); assay: DKK1 binders on small-molecule microarrays, primary screen, biochemical, small-molecule microarray, 635 nm fluorescence scan (AID 1106); conditions: DKK1 binding, higher = more signal;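 further: score merges emission near 667 nm with signal to noise over three replicate slides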
[10] = test system: Inhibin beta A chain (activin A); assay: INHBA (activin A) binders on microarrays, primary screen, biochemical, small-molecule microarray, 635 nm fluorescence scan (AID 1107); conditions: small-molecule microarray binding, higher = more signal;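 further: mouse activin A protein probed at 4.33 µg/mL on printed slides; score merges bound-protein fluorescence near 667 nm with spot signal-to-noise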
[11] = test system: Human papillomavirus type 1a protein E7 (residues 44-93); assay: HPV1a E7 fragment binders on microarrays, primary screen, biochemical, small-molecule microarray, residues 44-93, 635 nm fluorescence (AID 1108); conditions: small-molecule microarray binding, fluorescence 635 nm; higher = more signal;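 further: E7 fragment applied at 1 µg/mL in TBST for 1 h at 4 C; score combines spot fluorescence with its signal to noise ratio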
[12] = modulators of HCV replicon luciferase signal, primary screen, HCV replication inhibitor project, Huh7 cells, luciferase reporter (AID 1109); conditions: 48 h, higher = more signal;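 further: huh7 hepatoma cells harbouring a luciferase neomycin HCV replicon reporter; luciferase luminescence as measure of HCV replicon replication; test concentration not given here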
[13] = molecular target: Left-right determination factor 2 (Homo sapiens) (UniProt O00292); assay: LEFTY2 binders on small-molecule microarrays, primary screen, biochemical, small-molecule microarray, 635 nm fluorescence scan (AID 1110); conditions: LEFTY2 binding, higher = more signal
[14] = molecular target: Calmodulin-1 (Homo sapiens) (UniProt P0DP23); assay: CALM1 binders on microarrays, EGTA buffer, profiling panel, biochemical, small-molecule microarray, Cy5-labelled CALM1 (AID 1111); conditions: Cy5-CALM1 binding fluorescence, higher = more signal;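 further: labelled calmodulin applied in Tris saline Tween buffer holding calcium plus EGTA and DTT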
[15] = molecular target: Calmodulin-1 (Homo sapiens) (UniProt P0DP23); assay: calcium-bound CALM1 binders on microarrays, profiling panel, artefact control for SMM control-protein annotation, biochemical, small-molecule microarray, Cy5-labelled CALM1, plus calcium (AID 1112); conditions: Cy5-CALM1 binding fluorescence, higher = more signal;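 further: score merges spot fluorescence with signal to noise from triplicate slides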
[16] = small-molecule microarray binders of probe aWnt5a, primary screen, biochemical, biotinylated probe, 635/667 nm fluorescence (AID 1113); conditions: higher = more signal;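 further: score merges 667 nm fluorescence intensity with signal-to-noise per printed feature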
[17] = small-molecule microarray binders of probe aShh, primary screen, biochemical, biotinylated probe, 635/667 nm fluorescence (AID 1114); conditions: higher = more signal;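 further: probe is biotin-labelled aShh protein from a stem cell growth factor screen; measures binding of labelled protein to compounds printed on the slide; score merges feature fluorescence at 667 nm with signal-to-noise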
[18] = small-molecule microarray binders of probe aNog, primary screen, biochemical, biotinylated probe, 635/667 nm fluorescence (AID 1115); conditions: higher = more signal;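 further: probe is biotinylated aNog protein used at 0.15 µg/mL for 1 h at 4 C; z-score combines 667 nm fluorescence of each spot with its signal to noise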
[19] = molecular target: Torsin-1A-interacting protein 1 (Homo sapiens) (UniProt Q5JTV8); assay: LAP1 binders from COS7 cell lysate, primary screen, small-molecule microarray, 635/667 nm fluorescence (AID 1116); conditions: COS7-hLAP1 lysate binding, 635 nm fluorescence, higher = more signal
[20] = molecular target: Alpha-bungarotoxin (Bungarus multicinctus) (UniProt P60615); assay: alpha-bungarotoxin binders on microarray, profiling panel, artefact control for SMM control protein annotation, biochemical, small-molecule microarray, Alexa647 label, 635/667 nm fluorescence (AID 1117); conditions: alpha-BTX-A647 binding fluorescence, higher = more signal
Alpha-bungarotoxin (Bungarus multicinctus), sequence (P60615 whole entry, looked up): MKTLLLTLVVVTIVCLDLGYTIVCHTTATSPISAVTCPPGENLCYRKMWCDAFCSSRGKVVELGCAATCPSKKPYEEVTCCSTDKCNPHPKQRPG

Torsin-1A-interacting protein 1 (Homo sapiens), sequence (Q5JTV8 whole entry, looked up): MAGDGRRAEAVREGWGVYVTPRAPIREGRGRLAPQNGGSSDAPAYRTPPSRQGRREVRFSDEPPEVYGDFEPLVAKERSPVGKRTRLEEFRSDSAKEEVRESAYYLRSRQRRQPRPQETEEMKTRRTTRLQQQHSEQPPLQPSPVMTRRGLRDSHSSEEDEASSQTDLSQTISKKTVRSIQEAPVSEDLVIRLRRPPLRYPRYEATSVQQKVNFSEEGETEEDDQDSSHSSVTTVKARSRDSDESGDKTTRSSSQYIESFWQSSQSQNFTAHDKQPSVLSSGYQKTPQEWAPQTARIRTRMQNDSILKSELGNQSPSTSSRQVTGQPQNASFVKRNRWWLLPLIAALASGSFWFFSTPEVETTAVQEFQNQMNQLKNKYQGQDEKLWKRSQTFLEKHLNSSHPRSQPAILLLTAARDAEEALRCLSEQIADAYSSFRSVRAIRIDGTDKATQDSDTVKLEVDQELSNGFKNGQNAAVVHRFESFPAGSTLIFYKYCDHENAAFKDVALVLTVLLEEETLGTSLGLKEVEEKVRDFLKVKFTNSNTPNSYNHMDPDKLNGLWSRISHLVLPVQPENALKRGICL
Follistatin-related protein 3 (Homo sapiens), sequence (O95633 whole entry, looked up): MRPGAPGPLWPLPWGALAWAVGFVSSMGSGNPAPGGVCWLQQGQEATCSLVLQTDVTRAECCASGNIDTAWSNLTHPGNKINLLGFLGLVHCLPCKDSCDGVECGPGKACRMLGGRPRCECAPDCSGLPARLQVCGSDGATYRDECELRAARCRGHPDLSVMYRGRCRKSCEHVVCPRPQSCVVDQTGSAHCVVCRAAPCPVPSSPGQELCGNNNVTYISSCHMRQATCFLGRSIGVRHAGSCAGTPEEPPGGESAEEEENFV
Left-right determination factor 2 (Homo sapiens), sequence (O00292 whole entry, looked up): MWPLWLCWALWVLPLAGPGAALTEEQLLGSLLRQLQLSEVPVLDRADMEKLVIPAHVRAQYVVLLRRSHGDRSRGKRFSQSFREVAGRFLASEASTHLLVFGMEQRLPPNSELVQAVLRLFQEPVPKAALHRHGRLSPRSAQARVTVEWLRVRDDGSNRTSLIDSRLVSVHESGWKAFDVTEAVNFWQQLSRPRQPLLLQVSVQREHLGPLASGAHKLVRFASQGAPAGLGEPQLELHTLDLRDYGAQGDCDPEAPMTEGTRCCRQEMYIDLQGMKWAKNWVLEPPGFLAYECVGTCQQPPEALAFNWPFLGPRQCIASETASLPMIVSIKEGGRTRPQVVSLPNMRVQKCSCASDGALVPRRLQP
Fibroblast growth factor 10 (Homo sapiens), sequence (O15520 whole entry, looked up): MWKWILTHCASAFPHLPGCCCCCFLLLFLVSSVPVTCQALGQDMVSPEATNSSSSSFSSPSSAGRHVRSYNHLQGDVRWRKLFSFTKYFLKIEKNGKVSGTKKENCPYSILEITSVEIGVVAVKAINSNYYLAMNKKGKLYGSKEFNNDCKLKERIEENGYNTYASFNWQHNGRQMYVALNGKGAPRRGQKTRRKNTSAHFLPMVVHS
Epidermal growth factor receptor (Homo sapiens), sequence (P00533 whole entry, looked up): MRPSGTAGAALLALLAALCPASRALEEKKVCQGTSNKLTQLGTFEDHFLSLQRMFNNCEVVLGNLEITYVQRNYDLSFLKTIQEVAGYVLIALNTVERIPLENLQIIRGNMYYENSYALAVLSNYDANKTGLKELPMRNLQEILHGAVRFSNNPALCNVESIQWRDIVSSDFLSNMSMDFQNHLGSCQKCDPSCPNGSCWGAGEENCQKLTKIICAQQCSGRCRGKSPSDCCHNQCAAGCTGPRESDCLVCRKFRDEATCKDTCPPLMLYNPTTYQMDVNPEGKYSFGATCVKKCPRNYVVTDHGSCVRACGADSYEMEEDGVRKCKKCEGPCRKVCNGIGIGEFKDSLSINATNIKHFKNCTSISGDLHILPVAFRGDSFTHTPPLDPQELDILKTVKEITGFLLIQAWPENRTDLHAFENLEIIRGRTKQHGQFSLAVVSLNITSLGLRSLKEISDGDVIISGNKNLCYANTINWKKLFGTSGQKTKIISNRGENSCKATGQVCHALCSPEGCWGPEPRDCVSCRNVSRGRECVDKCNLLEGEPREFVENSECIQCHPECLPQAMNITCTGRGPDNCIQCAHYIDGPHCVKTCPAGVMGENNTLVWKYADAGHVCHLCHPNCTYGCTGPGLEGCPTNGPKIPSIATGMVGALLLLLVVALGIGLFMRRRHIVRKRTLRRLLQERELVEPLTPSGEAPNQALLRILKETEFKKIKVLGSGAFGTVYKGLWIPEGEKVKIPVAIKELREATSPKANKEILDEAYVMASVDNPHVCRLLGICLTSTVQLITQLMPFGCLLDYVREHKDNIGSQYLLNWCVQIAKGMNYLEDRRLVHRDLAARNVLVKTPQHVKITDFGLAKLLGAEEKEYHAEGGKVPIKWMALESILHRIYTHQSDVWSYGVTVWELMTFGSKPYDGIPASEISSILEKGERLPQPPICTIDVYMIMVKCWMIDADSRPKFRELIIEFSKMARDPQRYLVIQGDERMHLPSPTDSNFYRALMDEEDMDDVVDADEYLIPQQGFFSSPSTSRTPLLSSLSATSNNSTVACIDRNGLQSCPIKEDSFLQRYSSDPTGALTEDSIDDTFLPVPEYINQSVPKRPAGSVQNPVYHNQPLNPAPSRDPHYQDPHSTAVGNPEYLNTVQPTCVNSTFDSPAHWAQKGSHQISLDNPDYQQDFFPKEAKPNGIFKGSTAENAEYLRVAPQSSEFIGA
Dickkopf-related protein 1 (Homo sapiens), sequence (O94907 whole entry, looked up): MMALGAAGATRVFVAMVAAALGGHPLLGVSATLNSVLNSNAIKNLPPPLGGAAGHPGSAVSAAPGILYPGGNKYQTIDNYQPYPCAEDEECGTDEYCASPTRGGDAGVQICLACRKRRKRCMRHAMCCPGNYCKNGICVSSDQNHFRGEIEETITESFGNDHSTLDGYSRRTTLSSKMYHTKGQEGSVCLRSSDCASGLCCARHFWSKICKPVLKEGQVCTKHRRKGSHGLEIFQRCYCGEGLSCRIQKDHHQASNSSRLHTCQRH

Row | Compound | composite z-score [1] | composite z-score [2] | composite z-score [3] | z-score [4] | composite z-score [5] | composite z-score [6] | composite z-score [7] | composite z-score [8] | composite z-score [9] | composite z-score [10] | composite z-score [11] | z-score [12] | composite z-score [13] | composite z-score [14] | composite z-score [15] | composite z-score [16] | composite z-score [17] | composite z-score [18] | composite z-score [19] | composite z-score [20]
1 | CN(C)C(=O)[C@@]1(Cc2ccccc2)N=C(c2ccc(OCCCO)cc2)O[C@H]1c1ccccc1 | 1.46 | 1.26 | 1.24 | -0.24 (inactive) | 1.2 | 1.18 | -0.591 | 0.109 | -0.273 | 0.139 | 0.508 | -1.76 | -0.469 | 1.58 | 0.972 | 0.217 | 0.0654 | -0.332 | 1.44 | 0.907
2 | CC(C)C(CO)N1C(=O)[C@@H]2[C@H]3C(=O)OCC=C[C@H]3OC23C=CCN(c2ccc(Cl)cc2)C(=O)[C@@H]13 (stereo not given in full) | -1.14 | -0.0517 | -0.0455 | 0.121 (inactive) | -0.739 | -0.889 | -0.627 | -0.93 | -0.865 | 0.653 | -0.0683 | -0.665 | -0.433 | -0.871 | -0.499 | -0.1 | 0.0278 | -0.196 | -0.344 | -1.17
3 | CN(C)CCCCCCNC(=O)[C@@H]1C[C@@H]2C(=O)N3CCC[C@H]3C(=O)N2[C@@H]1c1cccc(OCCO)c1 | 1.35 | -0.0718 | 0.481 | 0.134 (inactive) | 0.92 | 1.33 | 1.11 | 1.49 | 1.81 | 0.749 | 0.35 | 0.857 | 0.944 | -0.215 | -1.74 | 0.0566 | 0.176 | 0.822 | 2.07 | 1.79
4 | COc1ccc([Si](C)(C)[C@@H]2[C@@H](CCO)O[C@]3(C(=O)N(Cc4ccccc4)c4ccc(N5C(=O)c6cccc7cccc5c67)cc43)[C@H]2C)cc1 | 1.42 | 0.0194 | 0.42 | -0.884 (inactive) | -0.231 | -0.642 | -0.0299 | -0.448 | -0.0876 | -0.344 | -0.432 | -4.17 | -0.558 | 0.991 | 0.836 | -0.251 | -0.237 | 0.2 | -0.697 | 0.0366
5 | Cn1cccc1C(O)C1C=CC2C(=O)N(c3ccccc3)C(=O)C2N1Nc1ccccc1 (stereo not given) | 1.19 | 0.966 | 1.04 | -0.441 (inactive) | 1.3 | 1.27 | 0.671 | 1.41 | 0.456 | 0.865 | 1.09 | -0.36 | 0.739 | 1.69 | 0.405 | 0.181 | -0.0578 | 0.977 | 1.31 | 1.68
